The record followed here is ChEMBL document CHEMBL4513146, “CO-ADD screening of Karazin Kharkiv National University (Ukraine) compounds”.

Potency and affinity values are given separately.

The Inhibition is the relative decrease from the control value, in per cent.

In one experiment the test system is Staphylococcus aureus. As to conditions: Concentration 32 ug.mL-1;; ASSAY_TEST Inhibition of Bacterial Growth; detection method Absorption (OD600); MEDIA CAMHB; plate type 384well; NBS; CORNING #3640; time 18 hr.
The test system of a further experiment is Escherichia coli. The note with it: Concentration 32 ug.mL-1;; ASSAY_TEST Inhibition of Bacterial Growth; detection method Absorption (OD600); MEDIA CAMHB; plate type 384well; NBS; CORNING #3640; time 18 hr.

In the case of `C=Cc1ccc(CN(c2ccc(Cl)cc2)S(=O)(=O)c2cccn3c(C)nnc23)cc1`, the Inhibition in the experiment with Staphylococcus aureus was 6.06%; in the experiment on Escherichia coli, -3.28%.

For `Cc1nnc2c(SCC(=O)Nc3cccc(Br)c3)nc3ccccc3n12`, the Inhibition in the experiment on Staphylococcus aureus is -13.66%; with Escherichia coli, -1.77%.

As for `COc1ccc(-n2ccn3c(-c4cccc([N+](=O)[O-])c4)nnc3c2=O)cc1`, the Inhibition is reported as 3.65% with Staphylococcus aureus and -6.72% in the experiment on Escherichia coli.

With `CC(C)c1nnc2c(SCC(=O)Nc3ccc(F)cc3F)nc3ccccc3n12`, the values for the Inhibition in the experiment on Staphylococcus aureus and with Escherichia coli were 6.8% and 1.07%, respectively.

As to `O=c1n(Cc2ccc3c(c2)OCO3)nc2ccc(-c3ccccc3)nn12`, the Inhibition in the experiment on Staphylococcus aureus is listed as 12.41%; in the experiment on Escherichia coli, -0.49%.

`COc1ccc(N2CCN(C(=O)Cn3nc4c(Oc5ccccc5)nccn4c3=O)CC2)cc1`: the Inhibition is on record as 16.39% in the experiment with Staphylococcus aureus and 4.58% in the experiment with Escherichia coli.

Consider `COc1ccc(-c2cc3c4nnc(SCC(=O)NCc5ccc(C)cc5)n4ccn3n2)cc1`, for which the Inhibition in the experiment with Staphylococcus aureus was -10.11%; in the experiment on Escherichia coli it was 0.51%.

`COc1ccccc1-n1ccn2c(SCC(=O)Nc3ccc(C)cc3Cl)nnc2c1=O`: the values for the Inhibition in the experiment on Staphylococcus aureus and in the experiment with Escherichia coli were 8.71% and -9.42%, respectively.

For `Cc1nnc2ccc(S(=O)(=O)N(Cc3ccccc3F)c3cc(F)cc(F)c3)cn12`, the Inhibition is -3.63% in the experiment with Staphylococcus aureus and -18.18% with Escherichia coli.

Consider `O=C(Cn1nc2nc(Nc3ccc(F)cc3)ccn2c1=O)Nc1ccc(F)cc1`, for which the Inhibition is -16.48% in the experiment on Staphylococcus aureus and -2.62% in the experiment on Escherichia coli.

Take `Cc1ccccc1Oc1nccn2c(=O)n(CC(=O)Nc3cc(F)ccc3F)nc12`: the Inhibition is listed as 11.37% in the experiment on Staphylococcus aureus and -2.39% in the experiment on Escherichia coli.

Consider `CCCCN(CC)C(=O)CSc1nnc2c(=O)n(Cc3ccccc3F)ccn12`, for which the Inhibition with Staphylococcus aureus is 1.71%; in the experiment on Escherichia coli it was -7.34%.

As to `CCc1nnc2ccc(S(=O)(=O)N(Cc3ccccc3)c3ccccc3)cn12`, the Inhibition is listed as 5.6% in the experiment on Staphylococcus aureus and -2.89% in the experiment with Escherichia coli.

Consider `O=C(NCc1ccccc1)c1ccc2nn(CC(=O)N3CCN(c4ccccc4F)CC3)c(=O)n2c1`, for which the values for the Inhibition with Staphylococcus aureus and in the experiment on Escherichia coli were 3.54% and -3.36%, respectively.

For the molecule `COc1ccc2[nH]cc(C(=O)CSc3nnc4c(=O)n(-c5cccc(Cl)c5C)ccn34)c2c1`, the Inhibition in the experiment with Staphylococcus aureus turned out to be 18.84%; in the experiment with Escherichia coli, 2.67%.

Regarding `COc1ccc(CCn2c(=O)c3sccc3n3c(=O)n(Cc4ccccc4Cl)nc23)cc1OC`, the results for the Inhibition with Staphylococcus aureus and in the experiment with Escherichia coli were 1.03% and -4.64%, respectively.

As to `COc1ccc(NC(=O)Cn2nc3ccc(-c4ccccc4)nn3c2=O)cc1OC`, the figures for the Inhibition with Staphylococcus aureus and with Escherichia coli were 0.84% and -8.27%, respectively.
